Laboratory results reported in PubChem BioAssay AID1044 (The Scripps Research Institute Molecular Screening Center, 2008).
In all, about 16,000 compounds went through this assay and about 240 (1.5%) were called active. Cut-off read from the data, not from the text of the source: active = activation above about 80%; inactive = the rest. For the sample, actives were picked, then their nearest neighbours and some compounds at random.

These compounds were tested against Sphingosine 1-phosphate receptor 1 (Homo sapiens) (UniProt P21453) (assay: activates the human S1P1 receptor (AID 1044)). Conditions: S1P1 agonist cell-based reporter assay; at 4.5 µM; stronger effect = higher value.
Chain of Sphingosine 1-phosphate receptor 1 (Homo sapiens) (P21453 whole entry, looked up): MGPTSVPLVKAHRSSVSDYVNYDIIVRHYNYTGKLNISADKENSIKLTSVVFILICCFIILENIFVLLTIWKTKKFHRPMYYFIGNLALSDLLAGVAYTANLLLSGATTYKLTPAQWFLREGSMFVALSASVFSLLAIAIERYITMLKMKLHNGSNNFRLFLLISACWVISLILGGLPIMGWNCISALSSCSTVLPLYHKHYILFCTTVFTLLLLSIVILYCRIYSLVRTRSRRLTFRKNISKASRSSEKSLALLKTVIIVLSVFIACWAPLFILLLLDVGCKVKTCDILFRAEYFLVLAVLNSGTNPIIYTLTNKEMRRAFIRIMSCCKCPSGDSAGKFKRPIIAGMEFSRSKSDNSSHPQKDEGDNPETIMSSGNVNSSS

Structure (SMILES) | activation
Cn1nc(C(C)(C)C)c(NC(=O)c2sccc2Cl)c1C(C)(C)C | -7.37% (inactive)
CCOC(=O)c1cc(C)nc(Sc2ccccc2NC(=O)Nc2ccc(Cl)cc2)c1C#N | -5.59% (inactive)
COc1ccc(-c2ccc(/C=N/NC(=O)CCc3ccc(O)cc3)s2)cc1 | 76.7% (inactive)
COC(=O)c1cc(C(N)=O)c(SC)s1 | -10.8% (inactive)
CCOC(=O)c1sc(SC)c(-c2ccccc2)c1N | 103% (active)
O=C(CSc1nnc(-c2ccncc2)n1Cc1ccccc1)Nc1nnc(-c2ccco2)s1 | 4.05% (inactive)
CCCS(=O)(=O)c1csc(C(=O)OC)c1N/N=C/c1cccs1 | -27.2% (inactive)
C/C(=N\NC(=S)Nc1cccc(F)c1)c1ccco1 | -19.7% (inactive)
CCc1ccc(S(=O)(=O)Nc2ccc(C)c(NS(C)(=O)=O)c2)cc1 | 6.03% (inactive)
O=C(NNc1ccc(C(F)(F)F)cn1)c1ccccc1Cl | -0.55% (inactive)
CCOC(=O)c1c(N/N=C\c2ccccc2O)n[nH]c1C | -16.7% (inactive)
OC1(C#Cc2ccccc2)CCN(Cc2ccccc2)CC1 | -10.7% (inactive)
N#Cc1cncc(Br)c1 | -9.98% (inactive)
COCn1nnc2ccccc21 | 1.03% (inactive)
O=C(NCc1cccnc1)c1ccccc1NC(=O)c1c(F)cccc1F | 10.3% (inactive)
CCCc1c(C(=O)O)cnn1-c1ccc(Cl)cc1 | -21.8% (inactive)

Structure (SMILES) | activation
CCOC(=O)c1sc2ccccc2c1N | -24.7% (inactive)
N#CC(C#N)=CNc1c(F)cccc1Cl | 48.9% (inactive)
Cc1c(C(=O)Nc2ccccc2)sc2cc(C(C)(C)C)sc12 | 23.4% (inactive)
CC(=O)Nc1ccc(F)cc1F | -19.4% (inactive)
c1ccc2c(c1)NC(C1Nc3ccccc3O1)O2 (stereo unspecified) | -3.26% (inactive)
FC(F)(F)C1=CC=NCCN1 | 1.36% (inactive)
O=C(/C(=N\N=C\c1ccc2c(c1)OCO2)c1ccccc1)c1ccccc1 | 101% (active)
CCOC(=O)NC(=S)NC12CC3CC(CC(C3)C1)C2 | -14.8% (inactive)
O=S(=O)(c1ccccc1)c1cc(C(F)(F)F)cc(C(F)(F)F)c1 | 1.62% (inactive)
Cc1nnsc1-c1nnc(SCC(=O)c2ccc3c(c2)OCO3)n1C1CC1 | 0.92% (inactive)
O=C(NCc1cccnc1)c1cnc2ccccc2n1 | -2.22% (inactive)
Cn1cc(Br)c(-c2ccc(NC(=O)Nc3ccc(Cl)cc3)cc2)n1 | 48.5% (inactive)
NNC(=O)CSc1nnc(-c2ccccc2)n1-c1ccccc1 | 2.03% (inactive)
COc1c(Br)cc(C#N)cc1Br | -9.06% (inactive)
COC(=O)c1cc(S(=O)(=O)NCc2csc(-c3cccs3)n2)oc1C | 4.78% (inactive)
